# Source: PubChem BioAssay
# Values without a mark were called inactive. Calls of active or inactive are those of the source. Unless noted, no stated cut-off is given here; in the data, active means inhibition above about 25%; inactive means the rest.
# Legend:
# [1] = target: Nuclear receptor coactivator 1 (Homo sapiens) (UniProt Q15788); assay: SRC1 coactivator transcriptional activity inhibitors, confirmation, cell-based, luminescence, quadruplicate (AID 588820;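 active means mean inhibition above 46.68%, the untreated control wells mean plus 3 SD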;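 further: 0% = DMSO wells and 100% = gossypol 36 µM treated wells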); settings: HEK293 GAL4-SRC1 luciferase reporter, at 3.6 µM, active compounds read high
# [2] = VP16 transactivation inhibitors, counter-screen for SRC1 inhibitor project, cell-based, luminescence, high throughput (AID 588824); settings: cell-based VP16 transactivation luciferase luminescence; at 3.6 µM; active compounds read high
# [3] = StAR promoter reporter inhibitors, counter-screen for LRH-1 inverse agonist project, cell-based, luminescence, high throughput (AID 651611; in the data active means inhibition above about 28%); settings: StAR promoter luciferase reporter counterscreen, at 3.6 µM, active compounds read high
# [4] = target: Nuclear receptor subfamily 5 group A member 2 (Homo sapiens) (UniProt O00482); assay: LRH-1 (NR5A2) inverse agonists, retest, confirmation, cell-based, luminescence (AID 651613; in the data active means inhibition above about 42%;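 further: HEK293T cells co-transfected with LRH-1 and StAR promoter luciferase reporter; 0% = vehicle wells and 100% = parental cells lacking receptor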); settings: cell-based LRH-1 luciferase reporter, inverse agonism; at 3.6 µM; active compounds read high
# [5] = target: Steroidogenic factor 1 (Homo sapiens) (UniProt Q13285); assay: SF1 (NR5A1) inverse agonists, counter-screen for LRH-1 inverse agonist project, cell-based, luminescence, high throughput (AID 651614; in the data active means inhibition above about 44%;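 further: cells cotransfected with StAR promoter reporter and SF1 expression vector; 0% = vehicle on cells with receptor and 100% = vehicle on cells lacking receptor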); settings: cell-based SF1 luciferase reporter, at 3.6 µM, active compounds read high
# [6] = VP16 transactivation reporter inhibitors, counter-screen for LRH-1 inverse agonist project, cell-based, luminescence, high throughput (AID 651615; in the data active means inhibition above about 33%); settings: Gal4-VP16 luciferase reporter cells, at 3.6 µM, active compounds read high
# [7] = tested on: transactivating tegument protein VP16 (Human herpesvirus 1); assay: VP16 transactivation reporter inhibitors, counter-screen for SRC2 inhibitor project, cell-based, luminescence, single concentration (AID 652007; in the data active means inhibition above about 36%); settings: cell-based VP16 transactivation luciferase reporter, at 8.9 µM, active compounds read high
# [8] = target: Nuclear receptor coactivator 2 (Homo sapiens) (UniProt Q15596); assay: SRC2 coactivator transcriptional activity inhibitors, confirmation, cell-based, luminescence, HEK293, triplicate (AID 652008;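 active means mean inhibition above 46.5%, the solvent-only control mean plus 3 SD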;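 further: 0% = DMSO-treated cells and 100% = Gossypol at 36 µM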); settings: HEK293 GAL4-SRC2 luciferase reporter, at 8.9 µM, active compounds read high
# Nuclear receptor coactivator 2 (Homo sapiens), sequence (Q15596 whole entry, looked up, the tested form may be a part): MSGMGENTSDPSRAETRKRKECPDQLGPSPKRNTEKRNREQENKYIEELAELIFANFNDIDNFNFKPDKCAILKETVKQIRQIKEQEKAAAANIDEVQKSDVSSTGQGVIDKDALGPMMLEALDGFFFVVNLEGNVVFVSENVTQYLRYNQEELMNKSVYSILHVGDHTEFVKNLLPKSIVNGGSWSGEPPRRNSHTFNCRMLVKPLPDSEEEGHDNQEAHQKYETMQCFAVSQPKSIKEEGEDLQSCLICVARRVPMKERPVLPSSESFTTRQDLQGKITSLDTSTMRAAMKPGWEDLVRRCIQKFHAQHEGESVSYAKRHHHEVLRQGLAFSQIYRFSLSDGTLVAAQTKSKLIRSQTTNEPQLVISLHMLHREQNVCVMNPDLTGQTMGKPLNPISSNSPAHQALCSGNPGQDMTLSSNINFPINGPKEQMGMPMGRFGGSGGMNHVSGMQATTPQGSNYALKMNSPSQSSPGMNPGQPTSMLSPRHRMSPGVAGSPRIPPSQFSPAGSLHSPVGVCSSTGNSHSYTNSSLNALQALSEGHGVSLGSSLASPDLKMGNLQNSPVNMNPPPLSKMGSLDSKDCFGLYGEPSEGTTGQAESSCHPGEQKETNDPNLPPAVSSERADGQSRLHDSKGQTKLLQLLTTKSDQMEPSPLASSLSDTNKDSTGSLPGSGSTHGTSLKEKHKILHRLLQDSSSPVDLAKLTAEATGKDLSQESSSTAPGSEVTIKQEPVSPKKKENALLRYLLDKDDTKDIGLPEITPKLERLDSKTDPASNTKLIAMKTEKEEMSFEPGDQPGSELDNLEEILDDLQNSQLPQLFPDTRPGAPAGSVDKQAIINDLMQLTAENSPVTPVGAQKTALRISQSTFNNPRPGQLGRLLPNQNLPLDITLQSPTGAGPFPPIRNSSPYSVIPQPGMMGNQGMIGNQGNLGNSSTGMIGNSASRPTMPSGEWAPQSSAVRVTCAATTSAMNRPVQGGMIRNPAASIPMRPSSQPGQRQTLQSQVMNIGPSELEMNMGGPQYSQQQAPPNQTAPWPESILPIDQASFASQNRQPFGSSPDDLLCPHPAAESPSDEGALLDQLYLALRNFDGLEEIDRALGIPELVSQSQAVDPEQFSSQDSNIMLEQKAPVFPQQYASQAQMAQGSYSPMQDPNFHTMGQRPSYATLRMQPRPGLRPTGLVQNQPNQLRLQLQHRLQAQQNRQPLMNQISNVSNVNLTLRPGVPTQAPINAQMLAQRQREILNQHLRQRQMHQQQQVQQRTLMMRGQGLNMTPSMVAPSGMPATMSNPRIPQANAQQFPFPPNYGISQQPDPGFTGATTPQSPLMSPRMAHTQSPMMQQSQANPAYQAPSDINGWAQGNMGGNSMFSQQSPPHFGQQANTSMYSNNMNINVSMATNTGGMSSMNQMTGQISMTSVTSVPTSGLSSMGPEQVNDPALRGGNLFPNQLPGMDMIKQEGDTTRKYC
# Steroidogenic factor 1 (Homo sapiens), sequence (Q13285 whole entry, looked up, the tested form may be a part): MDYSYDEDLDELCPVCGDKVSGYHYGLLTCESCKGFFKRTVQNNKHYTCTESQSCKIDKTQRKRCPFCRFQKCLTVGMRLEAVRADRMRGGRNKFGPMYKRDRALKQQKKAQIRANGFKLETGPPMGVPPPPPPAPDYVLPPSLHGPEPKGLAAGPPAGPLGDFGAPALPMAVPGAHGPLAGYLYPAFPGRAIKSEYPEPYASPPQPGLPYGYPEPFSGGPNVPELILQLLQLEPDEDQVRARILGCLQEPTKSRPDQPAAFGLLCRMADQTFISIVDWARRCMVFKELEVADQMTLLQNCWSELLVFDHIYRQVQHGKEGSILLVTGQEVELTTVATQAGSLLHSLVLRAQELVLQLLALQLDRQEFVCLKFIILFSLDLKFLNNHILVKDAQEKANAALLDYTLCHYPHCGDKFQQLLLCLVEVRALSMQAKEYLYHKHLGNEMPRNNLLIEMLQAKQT
# Nuclear receptor subfamily 5 group A member 2 (Homo sapiens), sequence (O00482 whole entry, looked up): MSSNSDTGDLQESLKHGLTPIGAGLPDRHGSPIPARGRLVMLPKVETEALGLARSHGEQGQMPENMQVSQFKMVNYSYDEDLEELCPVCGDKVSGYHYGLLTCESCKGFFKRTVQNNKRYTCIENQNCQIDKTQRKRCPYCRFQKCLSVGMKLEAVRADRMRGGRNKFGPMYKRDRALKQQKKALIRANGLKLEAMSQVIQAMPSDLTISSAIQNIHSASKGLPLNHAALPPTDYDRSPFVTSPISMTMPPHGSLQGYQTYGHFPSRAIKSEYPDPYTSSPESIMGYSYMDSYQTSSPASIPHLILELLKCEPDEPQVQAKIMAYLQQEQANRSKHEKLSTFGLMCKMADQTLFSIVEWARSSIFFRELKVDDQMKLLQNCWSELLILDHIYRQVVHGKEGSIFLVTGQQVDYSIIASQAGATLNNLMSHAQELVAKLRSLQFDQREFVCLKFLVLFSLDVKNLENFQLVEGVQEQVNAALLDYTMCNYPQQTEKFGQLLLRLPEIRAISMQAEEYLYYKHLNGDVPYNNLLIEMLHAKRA
# Nuclear receptor coactivator 1 (Homo sapiens), sequence (Q15788 whole entry, looked up, the tested form may be a part): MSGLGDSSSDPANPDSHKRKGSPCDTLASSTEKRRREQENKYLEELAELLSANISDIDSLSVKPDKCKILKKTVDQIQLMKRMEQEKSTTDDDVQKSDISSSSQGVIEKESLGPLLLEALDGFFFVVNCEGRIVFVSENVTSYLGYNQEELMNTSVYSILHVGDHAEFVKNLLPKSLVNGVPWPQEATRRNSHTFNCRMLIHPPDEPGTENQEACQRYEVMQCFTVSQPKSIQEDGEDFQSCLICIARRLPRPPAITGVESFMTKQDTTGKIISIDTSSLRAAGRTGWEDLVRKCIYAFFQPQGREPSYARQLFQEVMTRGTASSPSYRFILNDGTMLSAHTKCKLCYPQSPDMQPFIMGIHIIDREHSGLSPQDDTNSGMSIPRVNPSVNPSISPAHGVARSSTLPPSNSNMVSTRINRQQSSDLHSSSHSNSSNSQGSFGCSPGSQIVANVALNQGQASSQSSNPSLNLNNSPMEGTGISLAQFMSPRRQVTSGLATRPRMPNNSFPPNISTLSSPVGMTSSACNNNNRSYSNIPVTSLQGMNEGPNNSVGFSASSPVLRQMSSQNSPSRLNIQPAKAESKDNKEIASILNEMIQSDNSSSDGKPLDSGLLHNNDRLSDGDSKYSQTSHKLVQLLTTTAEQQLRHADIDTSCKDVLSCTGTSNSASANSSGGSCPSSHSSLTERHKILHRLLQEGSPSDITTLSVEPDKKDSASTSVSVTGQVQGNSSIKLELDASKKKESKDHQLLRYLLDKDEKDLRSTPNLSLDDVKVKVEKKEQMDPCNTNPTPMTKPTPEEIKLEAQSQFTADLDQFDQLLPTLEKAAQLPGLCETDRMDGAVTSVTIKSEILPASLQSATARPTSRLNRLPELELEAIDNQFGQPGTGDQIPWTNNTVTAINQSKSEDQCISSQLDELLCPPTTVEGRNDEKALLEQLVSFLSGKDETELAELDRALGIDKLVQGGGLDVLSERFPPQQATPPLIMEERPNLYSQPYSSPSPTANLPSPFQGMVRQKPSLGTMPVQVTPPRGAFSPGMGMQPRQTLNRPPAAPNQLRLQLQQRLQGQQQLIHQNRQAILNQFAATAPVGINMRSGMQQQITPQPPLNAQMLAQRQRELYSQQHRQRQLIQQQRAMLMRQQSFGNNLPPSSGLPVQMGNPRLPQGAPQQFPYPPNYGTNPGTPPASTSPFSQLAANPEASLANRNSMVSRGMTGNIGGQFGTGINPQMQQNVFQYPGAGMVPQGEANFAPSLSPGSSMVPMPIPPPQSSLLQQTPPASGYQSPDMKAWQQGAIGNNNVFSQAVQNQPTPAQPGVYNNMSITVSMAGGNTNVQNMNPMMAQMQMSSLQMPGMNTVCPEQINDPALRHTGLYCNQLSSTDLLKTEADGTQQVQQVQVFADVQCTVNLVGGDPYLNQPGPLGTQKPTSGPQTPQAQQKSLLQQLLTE
SMILES,inhibition [1],inhibition [2],inhibition [3],inhibition [4],inhibition [5],inhibition [6],inhibition [7],inhibition [8]
Cc1nc2ccc(NC(=O)c3cc(S(=O)(=O)N(C)c4ccccc4)ccc3Cl)cc2s1,-5.16%,33.7% (active),30.4% (active),57.5% (active),59.5% (active),47.6% (active),–,–
Fc1ccc(NC(=S)N2CCCN(c3ccc(C(F)(F)F)cn3)CC2)c(F)c1,-32.2%,36.5% (active),26.6%,57.6% (active),57.8% (active),51.6% (active),–,–
COc1ccc(CC(=O)Nc2cccc(S(=O)(=O)N3CCCCCC3)c2)cc1OC,-18.9%,33% (active),20.2%,65.6% (active),53.4% (active),49.3% (active),–,–
COc1ccccc1NS(=O)(=O)c1cccc(C(=O)NC2CCN(Cc3ccccc3)CC2)c1,-19.5%,26.4% (active),26.2%,60.4% (active),65.3% (active),48.3% (active),–,–
CN(C)CCNc1ccc2ncn3c4ccc(O)cc4c(=O)c1c23,23.2%,52.9% (active),49.3% (active),81.6% (active),80.5% (active),79.9% (active),–,–
COc1ccc(NS(=O)(=O)c2ccc(-c3cnc(C4CC4)o3)cc2)cc1OC,-15.9%,37.2% (active),53.2% (active),77.5% (active),78.8% (active),31.6% (active),–,–
CCN(CC)C1=CC(=[N+]2CCCC2)CC(C)(C)C1,-5.15%,22.7%,17.4%,61.9% (active),57.5% (active),45.8% (active),–,–
Cc1cccc(-n2ncc3c2CCCC3NC(=O)c2ccncc2)c1C (stereo unspecified),-10.4%,26.6% (active),14.7%,54.5% (active),52.1% (active),44% (active),–,–
Cc1ccc(S(=O)(=O)/N=C(\CCl)N2CCOCC2)cc1,-32.5%,-30.7%,23.9%,50.2% (active),52.1% (active),-22.8%,–,–
Cc1c(C(C)C)c(=O)n(-c2ccc(S(=O)(=O)NCc3ccccc3)cc2)n1C,-18.5%,30.9% (active),16.5%,54.3% (active),55.1% (active),44.1% (active),–,–
CC(C)C(=O)NC(c1ccc(Cl)cc1Cl)c1ccc2cccnc2c1O (stereo unspecified),6.86%,16.8%,48.2% (active),35.2%,41.4%,47.6% (active),–,–
Clc1ccc(-c2nnc(CSc3nnc(-c4cccs4)n3Cc3ccccc3)o2)cc1,-0.02%,30.5% (active),5.56%,51.7% (active),48.9% (active),41.6% (active),–,–
Cc1ccc(Oc2ccc(OCC(=O)Nc3ccncc3)cc2)cc1,-33.1%,41.3% (active),35.7% (active),79.2% (active),70.5% (active),51% (active),–,–
CN(C)CCNc1ccc(CO)c2sc3ccc(O)cc3c(=O)c12,44.8%,39.1% (active),77% (active),89.5% (active),75.7% (active),61.2% (active),–,–
Cc1ccc2c(c1)c(/C=C/c1cc[n+](C)cc1)c(C)n2C,32.9%,57.1% (active),59.6% (active),91.4% (active),81.1% (active),80% (active),–,–
COc1cc2c(oc(=O)c3cc(C)cc(OC)c32)c2c(C3OC(C)C(O)C(C)(O)C3O)ccc(O)c12 (stereo unspecified),-62.6%,64.9% (active),50.6% (active),93.8% (active),75.5% (active),94% (active),–,–
c1cn(-c2ncnc3sc4c(c23)CCCC4)cn1,11.4%,7.19%,–,–,–,–,-1.75%,-4.88%
Cc1sc2ncnc(NC3CCN(Cc4ccccc4)CC3)c2c1C,-6.93%,23.8%,–,–,–,–,14.3%,29%
Cc1ccc(C(=O)c2cccc(N)c2)cc1C,-41.2%,3.5%,–,–,–,–,58% (active),76.3% (active)
CC(C)(C)c1cc(/C=N/O)cc(C(C)(C)C)c1O,33.6%,26.5% (active),–,–,–,–,-7.33%,9.3%
O=[N+]([O-])c1ccc2c(c1)-c1ccccc1C2=NO,21.4%,9.81%,–,–,–,–,12.1%,13.5%
